Source: PubChem BioAssay AID1224897 (Sanford-Burnham Center for Chemical Genomics, 2016)
The other results are listed elsewhere or left out. The source made the active and inactive calls. The rule behind the calls is not given here.

Biological target: Hepatocyte nuclear factor 4-alpha (Homo sapiens) (UniProt P41235)
Assay: change in HNF4A binding to DNA, retest, confirmation, biochemical, fluorescence polarization, FITC-DNA (AID 1224897)
Settings: 1 h, at 12.5 µM, active compounds read high

Hepatocyte nuclear factor 4-alpha (Homo sapiens), sequence (P41235 whole entry, looked up): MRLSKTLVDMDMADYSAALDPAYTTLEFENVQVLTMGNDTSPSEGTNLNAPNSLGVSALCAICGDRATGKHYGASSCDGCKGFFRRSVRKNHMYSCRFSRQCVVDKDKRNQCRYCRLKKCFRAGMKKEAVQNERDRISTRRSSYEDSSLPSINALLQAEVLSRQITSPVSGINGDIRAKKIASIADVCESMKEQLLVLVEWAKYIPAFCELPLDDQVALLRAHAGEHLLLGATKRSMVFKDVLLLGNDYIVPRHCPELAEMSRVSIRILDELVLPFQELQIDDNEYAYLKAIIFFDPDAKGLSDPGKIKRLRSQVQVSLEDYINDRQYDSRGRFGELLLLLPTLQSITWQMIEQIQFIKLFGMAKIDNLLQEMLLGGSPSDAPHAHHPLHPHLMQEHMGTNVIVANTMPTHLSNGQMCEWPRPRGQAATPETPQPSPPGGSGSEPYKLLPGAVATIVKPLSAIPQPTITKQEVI

## COc1ccccc1N=Nc1c(O)[nH]c(=S)[nH]c1=O
  activity change: 112% (active)
